{"source": "PubChem BioAssay AID489028", "about": "(Sanford-Burnham Center for Chemical Genomics, 2010)", "note": "Screen size: about 10,000 compounds; about 5,600 (56%) were called active. Cut-off read from the data, not from the text of the source: active = inhibition above about 40%; inactive = the rest. So high a share suggests a set chosen from earlier hits. These entries were drawn from the full list."}
{"target": "Protein Mdm4 (Homo sapiens) + E3 ubiquitin-protein ligase Mdm2 (Homo sapiens) (UniProt O15151+Q00987)", "sequence (O15151 whole entry, looked up)": "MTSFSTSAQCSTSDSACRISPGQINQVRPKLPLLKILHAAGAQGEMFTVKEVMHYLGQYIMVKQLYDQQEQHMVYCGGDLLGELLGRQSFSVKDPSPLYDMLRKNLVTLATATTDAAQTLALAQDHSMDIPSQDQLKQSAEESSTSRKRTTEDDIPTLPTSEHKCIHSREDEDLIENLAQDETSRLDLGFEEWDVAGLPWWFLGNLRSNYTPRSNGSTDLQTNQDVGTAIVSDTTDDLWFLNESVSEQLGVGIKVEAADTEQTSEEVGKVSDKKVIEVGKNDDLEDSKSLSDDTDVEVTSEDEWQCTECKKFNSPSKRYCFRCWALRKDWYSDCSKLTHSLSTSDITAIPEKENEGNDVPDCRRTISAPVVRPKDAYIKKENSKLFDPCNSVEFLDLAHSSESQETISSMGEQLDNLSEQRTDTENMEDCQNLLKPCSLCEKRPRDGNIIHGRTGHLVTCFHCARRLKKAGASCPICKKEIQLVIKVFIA", "sequence (Q00987 whole entry, looked up)": "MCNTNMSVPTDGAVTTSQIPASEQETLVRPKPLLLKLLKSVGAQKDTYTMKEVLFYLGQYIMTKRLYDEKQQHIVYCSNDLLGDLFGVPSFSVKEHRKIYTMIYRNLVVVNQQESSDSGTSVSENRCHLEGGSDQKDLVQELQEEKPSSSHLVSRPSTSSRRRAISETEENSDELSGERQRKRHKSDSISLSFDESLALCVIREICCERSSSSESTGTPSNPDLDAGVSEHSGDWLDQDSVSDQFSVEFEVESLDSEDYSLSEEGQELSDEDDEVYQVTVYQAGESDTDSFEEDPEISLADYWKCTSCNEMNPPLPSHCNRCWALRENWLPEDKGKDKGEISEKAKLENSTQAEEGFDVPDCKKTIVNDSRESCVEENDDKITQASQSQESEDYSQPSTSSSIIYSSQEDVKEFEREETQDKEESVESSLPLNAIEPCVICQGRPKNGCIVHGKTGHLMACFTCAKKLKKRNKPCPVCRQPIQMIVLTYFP", "assay": "Mdm2-MdmX complex disruptors, retested hits, confirmation, luminescence, single concentration (AID 489028)", "conditions": "Mdm2-MdmX binding, luminescent assay; at 8 µM; active compounds read high"}
{"molecule": "COc1ccc(-c2nc(-c3ccccc3)no2)c(OC)c1", "inhibition": "50.4% (active)"}
{"molecule": "COc1cccc(CNC(=O)Cc2csc(Nc3nc(=S)[nH]c4ccccc34)n2)c1", "inhibition": "15.8% (inactive)"}
{"molecule": "CC(C)Cc1nc(Nc2ccc(S(=O)(=O)N3CCCC3)cc2)c2nnn(Cc3ccccc3)c2n1", "inhibition": "36.1% (inactive)"}
{"molecule": "OC(CNCC1CCCO1)Cn1c2ccc(Br)cc2c2cc(Br)ccc21", "note": "(stereo not given)", "inhibition": "38% (inactive)"}
{"molecule": "CN(Cc1ccccc1)CC(O)COc1ccc(CNCc2cc3ccccc3s2)cc1", "note": "(stereo not given)", "inhibition": "32.6% (inactive)"}
{"molecule": "O=C(CSc1cccc2cccnc12)N/N=C/c1cccnc1", "inhibition": "45% (active)"}
{"molecule": "CCC(c1nnnn1C1CCCC1)N(Cc1cccs1)Cc1cc2cccc(C)c2[nH]c1=O", "note": "(stereo not given)", "inhibition": "13.8% (inactive)"}
{"molecule": "N/C(=N\\OC(=O)N1c2ccccc2Sc2ccccc21)c1ccc(Br)cc1", "inhibition": "-3.5% (inactive)"}
{"molecule": "COc1cc(NC(=O)c2cncc(-c3ccc(C#N)cc3)c2)cc(C(=O)Nc2cccc(C(F)(F)F)c2)c1", "inhibition": "55.5% (active)"}
{"molecule": "Cc1cccc(Nc2nc3c(S(=O)(=O)c4ccccc4)nnn3c3ccccc23)c1C", "inhibition": "48.2% (active)"}
{"molecule": "O=C(NCCN1CCOCC1)c1ccc(/C=C2\\Sc3ccccc3N(Cc3ccc(F)cc3)C2=O)cc1", "inhibition": "11.8% (inactive)"}
{"molecule": "Oc1cccc(/C=N/Nc2ccc(Cl)nn2)c1O", "inhibition": "61.2% (active)"}
{"molecule": "CCc1ccc2c(c1)C1(NN=C(c3ccccc3)S1)C(=O)N2", "note": "(stereo not given)", "inhibition": "53.1% (active)"}
{"molecule": "CCCCCCCCn1c2c(c(=N)c3c1CCC3)CCCC2", "inhibition": "91.8% (active)"}
{"molecule": "COc1cc(/C=C2\\Oc3ccc(C#Cc4ccc(O)cc4)cc3C2=O)cc(OC)c1", "inhibition": "33.2% (inactive)"}
{"molecule": "Cc1nc(/N=C(\\N)NC(=O)NC2CCCCC2)nc2ccccc12", "inhibition": "43.9% (active)"}
{"molecule": "Cc1cccc(N(C)C(=O)c2cc3c(=O)[nH]c4ccc(C)cc4c3s2)c1", "inhibition": "73.5% (active)"}
{"molecule": "CC[C@]1(O)C[C@@H]2CN(CCc3c([nH]c4ccccc34)[C@@](C(=O)OC)(c3cc4c(cc3OC)N(C)[C@H]3[C@@](O)(C(=O)OC)[C@H](OC(C)=O)[C@]5(CC)C=CCN6CC[C@]43[C@@H]65)C2)C1", "inhibition": "72.5% (active)"}
{"molecule": "O=C1Nc2cc(C(=O)N3CCC(N4CCCCC4)CC3)ccc2S/C1=C\\c1ccccc1", "inhibition": "27.8% (inactive)"}
{"molecule": "COc1ccc(-c2ccc(Nc3ccc(S(=O)(=O)N4CCCC4)cc3)nn2)cc1OC", "inhibition": "53.5% (active)"}
{"molecule": "CCCCNC(=O)C(C)N(CCN(C)C)C(=O)CCCN1C(=O)NC(c2ccc(Cl)cc2)C(C(=O)OCc2ccccc2)=C1C", "note": "(stereo not given)", "inhibition": "15.1% (inactive)"}
{"molecule": "CCN(CC)c1ccc(/C=N/Nc2nc(C)cc(C)n2)c(O)c1", "inhibition": "53% (active)"}
{"molecule": "CCCC(O)(CCC)C(=O)NN(C(=O)CCl)c1cccc(C)c1", "inhibition": "58.3% (active)"}
{"molecule": "Cc1ccc2sc(N(CCN(C)C)C(=O)/C=C/c3cccs3)nc2c1C", "inhibition": "4.55% (inactive)"}
{"molecule": "O=C(Nc1ccc(C(=O)N2CCOCC2)cc1)Nc1cccc(C(F)(F)F)c1", "inhibition": "70.3% (active)"}
{"molecule": "Cc1ccc(CS(=O)(=O)c2ncc(Cl)c(C(=O)Nc3nnc(C)s3)n2)cc1", "inhibition": "96.5% (active)"}
{"molecule": "COc1ccc2sc(-c3ccc(S(C)(=O)=O)cc3)c(C#Cc3cncn3C)c2c1", "inhibition": "60.5% (active)"}
{"molecule": "CN(C)c1ccc(-n2cccc2/C=C2/SC(=Nc3ccc(F)cc3)NC2=O)cc1", "inhibition": "12.6% (inactive)"}
{"molecule": "CCC(C)N1C(=O)S/C(=C/c2ccc(Sc3nc4ccccc4[nH]3)o2)C1=O", "note": "(stereo not given)", "inhibition": "23.9% (inactive)"}
{"molecule": "C=CCC[C@@H](Cc1ccc(F)cc1)C(=O)O[C@H](CNC(=O)[C@H](CC=C)CC(=O)N(CCO)Cc1ccccc1)c1ccccc1", "inhibition": "12.4% (inactive)"}
{"molecule": "CC1CN(C(=O)CCC(=O)NCCCN2CCC(Cc3ccccc3)CC2)c2cc(Cl)ccc2O1", "note": "(stereo not given)", "inhibition": "56.8% (active)"}
{"molecule": "CCOc1cc(N2CCOCC2)c(OCC)cc1NC(=O)COc1cccc2cccnc12", "inhibition": "80.8% (active)"}
{"molecule": "C=CC[C@H](CC(=O)N(CCO)Cc1ccccc1)C(=O)N[C@@H](COC(=O)[C@@H](CC=C)Cc1ccc(F)cc1)Cc1ccccc1", "inhibition": "1.35% (inactive)"}
{"molecule": "CC1(C)CC(N2CCN(C(c3ccccc3)c3ccccc3)CC2)=CC(=[N+]2CCCCC2)C1", "inhibition": "89.8% (active)"}
{"molecule": "O=C(CCNC(=O)c1ccc(Cl)cc1)NC1CCCc2ccccc21", "note": "(stereo not given)", "inhibition": "57.9% (active)"}
{"molecule": "COc1cc(NC(=O)c2ccccc2NS(=O)(=O)c2ccc(Cl)s2)cc(OC)c1", "inhibition": "76.4% (active)"}
{"molecule": "Cc1cccc(NC(=O)Nc2cccc(Oc3c(F)c(F)c(F)c(F)c3F)c2)c1", "inhibition": "73% (active)"}
{"molecule": "Cc1ccsc1C(=O)OCC(=O)c1cc(C)n(CC2CCCO2)c1C", "note": "(stereo not given)", "inhibition": "94.5% (active)"}
{"molecule": "CS(=O)(=O)N(CC(O)Cn1c2ccccc2c2ccccc21)c1cccc2ccccc12", "note": "(stereo not given)", "inhibition": "15.5% (inactive)"}
{"molecule": "COc1ccc(-c2cc(C3CCN(c4ncccc4[N+](=O)[O-])CC3)[nH]n2)cc1", "inhibition": "24.6% (inactive)"}
{"molecule": "Cc1c(Cl)c([N+](=O)[O-])nn1Cc1ccc(C(=O)N/N=C\\c2cc(Cl)ccc2O)o1", "inhibition": "75% (active)"}
{"molecule": "CCCCCCC(=O)N(O)C1CC(=O)N(c2ccccc2)C1=O", "note": "(stereo not given)", "inhibition": "27.3% (inactive)"}
{"molecule": "Cc1cc2cc3c(cc2nc1SCC(=O)Nc1c(C)cccc1C)CCC3", "inhibition": "43.1% (active)"}
{"molecule": "CCOc1ccc(-n2c(O)c(/C=N/Nc3nc(C)cc(C)n3)c3ccccc3c2=O)cc1", "inhibition": "35.1% (inactive)"}
{"molecule": "O=C(Nc1ccc2c(c1)OCCO2)C1CCCC1", "inhibition": "69.3% (active)"}
{"molecule": "COc1ccc(CN2CN(C(C)C)CSC2=S)cc1", "inhibition": "-10.1% (inactive)"}
{"molecule": "CCc1ccc(-c2cc3c(=O)n(CC(=O)NCCCN4CCN(Cc5ccccc5)CC4)nc(C)n3n2)cc1", "inhibition": "55.5% (active)"}
{"molecule": "COc1ccc(-c2n[nH]c(C)c2-c2ccc(OC)c(OC)c2)c(O)c1", "inhibition": "50.9% (active)"}
{"molecule": "COc1ccc(-c2nn(C)c(=O)c3ccccc23)cc1NC(=O)COc1ccccc1", "inhibition": "41.5% (active)"}
{"molecule": "Cc1ccc2occ(/C=N/NC(=O)c3ccccc3C)c(=O)c2c1", "inhibition": "65.8% (active)"}
{"molecule": "O=c1oc2ccccc2cc1-c1cn(-c2ccccc2)c(=S)[nH]1", "inhibition": "96.2% (active)"}
{"molecule": "O=C(c1ccc(Cl)cc1)N1N=C(c2ccccn2)CC1(O)C(F)(F)F", "note": "(stereo not given)", "inhibition": "15.9% (inactive)"}
{"molecule": "COc1ccc(C2CC(c3cccs3)=NN2c2nc(C)c(C(C)=O)s2)cc1OC", "note": "(stereo not given)", "inhibition": "25.1% (inactive)"}
{"molecule": "COc1ccc(Br)cc1C(=O)NC(=S)Nc1cc(-c2nc3ccccc3[nH]2)ccc1C", "inhibition": "16.8% (inactive)"}
{"molecule": "Cc1ccc(C(=O)Nc2sc(Cc3ccc4c(c3)OCO4)c(C)c2C(N)=O)cc1", "inhibition": "40% (inactive)"}
{"molecule": "O=C(NC(=S)Nc1ccc2oc(=O)ccc2c1)c1ccc(-c2cccc(Cl)c2Cl)o1", "inhibition": "34.5% (inactive)"}
{"molecule": "O=C(NCc1ccccc1)C1=C[C@@H](C2CCCCC2)C[C@@H](OCc2ccc(CO)cc2)O1", "inhibition": "32.2% (inactive)"}
{"molecule": "CCN1/C(=C\\c2ccc3ccccc3[n+]2CC)Sc2cc(C)ccc21", "inhibition": "78.1% (active)"}
{"molecule": "O=C(/C=C/c1ccc(Cl)c([N+](=O)[O-])c1)c1ccc(O)cc1", "inhibition": "85.4% (active)"}
{"molecule": "CN(c1ccc2nc3ccccc3c(=O)n2n1)C1CCCCC1", "inhibition": "89.9% (active)"}
{"molecule": "CCSc1nsc(NC(=O)Nc2cccc(C(C)=O)c2)n1", "inhibition": "40.8% (active)"}
{"molecule": "CC(=O)Nc1nc(C)c(-c2csc(Nc3ccc(S(N)(=O)=O)cc3)n2)s1", "inhibition": "44.5% (active)"}
{"molecule": "COc1ccc(CNC(=O)C[C@H]2C[C@H](C(=O)N3CCOCC3)[C@@]3(CCC4CCCC4)c4[nH]c5ccc(Cl)cc5c4CCN3C2=O)cc1OC", "inhibition": "49.1% (active)"}
{"molecule": "O=C(/C=C/c1ccc(Cl)c([N+](=O)[O-])c1)c1cccnc1", "inhibition": "66.7% (active)"}
{"molecule": "C=CCn1c(C)cc(C(=O)CN2C(=O)c3ccccc3C2=O)c1C", "inhibition": "68% (active)"}
{"molecule": "Cc1ccc(-c2nnc(-c3ccc(NC(=O)c4cccs4)cc3)o2)cc1", "inhibition": "20.9% (inactive)"}
{"molecule": "COc1ccc2nc(Nc3nc4ccc(NC(C)=O)cc4s3)sc2c1", "inhibition": "35.2% (inactive)"}
{"molecule": "O=[N+]([O-])c1c(NCCO)cc(Sc2nc3ccccc3s2)c2nonc12", "inhibition": "96.7% (active)"}
{"molecule": "CSc1nc(N(C)NC(=O)c2cccc(C)c2)c2ccccc2n1", "inhibition": "57.7% (active)"}
{"molecule": "Cc1ccc(Cc2cnc(NC(=O)/C(C#N)=C/c3ccc(-c4cccc([N+](=O)[O-])c4)o3)s2)cc1", "inhibition": "6.4% (inactive)"}
{"molecule": "CC(NC(=O)Nc1ccccc1)C(c1cccs1)N1CCN(c2ccccc2)CC1", "note": "(stereo not given)", "inhibition": "70.3% (active)"}
{"molecule": "Cc1nnnn1/C(=C\\c1ccccc1)C(=O)OCC(=O)N1CC2(C)CC1CC(C)(C)C2", "note": "(stereo not given)", "inhibition": "47.9% (active)"}
{"molecule": "CC(C)n1cnc2c(NCc3ccccc3)cc(N[C@@H](CO)Cc3ccccc3)cc21", "inhibition": "32.5% (inactive)"}
{"molecule": "O=C(Nc1ccncc1)c1c(F)cccc1F", "inhibition": "61.9% (active)"}
{"molecule": "Cc1nnc(N/N=C/c2ccccn2)[nH]c1=O", "inhibition": "86.6% (active)"}
{"molecule": "Cc1c(NC(=O)CSc2cccc3cccnc23)c(=O)n(-c2ccccc2)n1C", "inhibition": "10.3% (inactive)"}
{"molecule": "Brc1ccc2ncnc(NCc3cccnc3)c2c1", "inhibition": "68.7% (active)"}
{"molecule": "Nc1nc(CC(=O)CSc2ccc(Cl)cc2)nc(Nc2ccc(F)cc2)n1", "inhibition": "71% (active)"}
{"molecule": "CN(C)CC(O)COc1ccc(C(C)(C)c2ccc(OCC(O)CN(C)C)cc2)cc1", "note": "(stereo not given)", "inhibition": "89.7% (active)"}
{"molecule": "Cc1cc(C(=O)COc2ccccc2[N+](=O)[O-])c(C)n1-c1cccc(S(=O)(=O)N2CCOCC2)c1", "inhibition": "58.5% (active)"}
{"molecule": "N/C(=N\\OC(=O)c1ccc2c(c1)OCO2)c1ccc(Br)cc1", "inhibition": "40.2% (active)"}
{"molecule": "COC(=O)CCNc1ccc2c(c1)OCCO2", "inhibition": "50.1% (active)"}
{"molecule": "O=C1CN(c2nc(-c3ccccc3)c3cc(Br)ccc3n2)c2ccccc2N1", "inhibition": "16.2% (inactive)"}
{"molecule": "CN(C)c1ccnc2sc3c(=O)n(Cc4ccccc4)cnc3c12", "inhibition": "64.7% (active)"}
{"molecule": "Oc1ccccc1C1=NN(c2ccccc2)C(c2ccccc2)C1", "note": "(stereo not given)", "inhibition": "8.55% (inactive)"}
